Records with an inconclusive call do not appear. A number with no mark means an inactive call. Calls of active or inactive are those of the source. Calls follow the shape of the dose curve; as a rule, active = well fitted inhibition curve with a large enough effect; inconclusive = small, poorly fitted or top-dose-only effect, or effect the other way; inactive = flat fitted curve, though single readings scatter.
What follows are compounds tested against ATP-dependent 6-phosphofructokinase (Trypanosoma brucei brucei) (UniProt O15648) (assay: qHTS Validation Assay to Find Inhibitors of T. brucei phosphofructokinase (AID 485368)). Conditions: T. brucei PFK enzyme assay, qHTS 7-point titration; series mostly up to 57.5 µM; activity change, negative = inhibition: at the top concentration.
Chain of ATP-dependent 6-phosphofructokinase (Trypanosoma brucei brucei) (O15648 whole entry, looked up): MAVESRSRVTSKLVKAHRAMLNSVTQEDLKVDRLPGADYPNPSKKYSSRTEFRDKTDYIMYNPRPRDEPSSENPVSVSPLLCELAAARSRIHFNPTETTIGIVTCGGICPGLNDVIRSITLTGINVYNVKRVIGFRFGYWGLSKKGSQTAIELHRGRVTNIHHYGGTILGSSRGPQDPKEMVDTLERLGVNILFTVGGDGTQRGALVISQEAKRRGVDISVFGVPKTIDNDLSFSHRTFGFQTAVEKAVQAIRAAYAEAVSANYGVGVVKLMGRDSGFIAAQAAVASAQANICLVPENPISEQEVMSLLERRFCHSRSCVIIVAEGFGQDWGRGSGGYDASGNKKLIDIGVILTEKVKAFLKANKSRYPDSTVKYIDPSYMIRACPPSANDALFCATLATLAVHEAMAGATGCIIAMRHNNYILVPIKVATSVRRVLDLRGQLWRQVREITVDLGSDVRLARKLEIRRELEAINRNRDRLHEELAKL
Text: NIH Molecular Libraries Probe Production Network [MLPCN]
NIH Chemical Genomics Center [NCGC]
PI Name: Malcolm Walkinshaw, University of Edinburgh
Various species of the protozoan family Trypanosomatidae are responsible for a range of serious human diseases in tropical and subtropical areas of the world. […] Many of the disorders caused by trypanosomatids are fatal if left untreated, but most currently used drugs are inefficient and toxic.
Oxidative metabolism involving the mitochondrial tricarboxylic acid cycle and oxidative phosphorylation are repressed in these parasites, and recent RNA interference (RNAi) experiments have shown that even partial depletion of certain individual glycolytic enzymes can lead to the death of cultured parasites. One such glycolytic enzyme, phosphofructokinase (PFK), catalyzes the formation of fructose-1,6-bisphosphate (F1,6BP) and ADP from fructose-6-phosphate (F6P) and ATP, and in many metabolic circumstances makes an important contribution to the control of flux through the glycolytic pathway. As a specific glycolytic target, PFK is particularly attractive as it catalyzes the first irreversible step in glycolysis, and structural and kinetic studies have shown very substantial and essential differences from corresponding host enzymes, allowing for the discovery of parasite-selective inhibitors.
The goal of this screen is to find small-molecule inhibitors of T. brucei PFK using a biochemical assay that measures PFK activity as a function of ADP production. A luminescence-based assay for T. brucei PFK activity has been developed which uses luciferase to detect production of ADP. Traditional luciferase-based nucleotide detection reagents rely on ATP production as a direct substrate for the luciferase reaction; however, PFK catalyzes the transfer of a phosphate from ATP to F6P, resulting in the net depletion of ATP. To directly measure the ADP product of the PFK reaction, we used the ADP-Glo detection kit (Promega), which utilizes two separate reactions to 1) deplete all remaining uncatalyzed ATP and 2) convert all remaining ADP to ATP, which is then detected through a traditional luciferase-coupled reaction. Compounds were screened as a concentration-titration series that ranged from 57 uM to 0.7 nM.
NCGC Assay Protocol Summary:
Substrate buffer was dispensed into white, solid 1536-well plates at 3uL/well in 0.1M triethanolamine (TEA) buffer, pH 8.0, containing final concentrations of 5 mM MgCl2, 0.01% Tween20, 0.5 mM fructose-6-phosphate (F6P) and 0.1mM ATP. Then, 23 nL of compounds or DMSO were delivered to each well using a pin tool. One uL T. brucei PFK (0.1M TEA, 0.01% Tween20, 0.1% bovine serum albumin (BSA) and 1.25nM PFK, final concentrations) was then dispensed, and plates were incubated at room temperature for 45 min. The luminescent detection reagent, ADP-Glo (Promega), was then added in two steps: the first reagent, ADP-Glo (which converts remaining uncatalyzed ATP), was added at 2.5uL/well and incubated for ten minutes at room temperature, and the second component, Kinase Detection reagent (which converts ADP to ATP as a substrate for luciferase-based luminescence), was added immediately after at 5uL/well, followed by one final ten minute room temperature incubation. The plates were measured on a ViewLux plate reader for luminescent signal using a clear filter with a one second exposure. The %Activity was determined from the corrected luminescence values. As no specific T. brucei PFK inhibitors have been identified in the literature, 1x (1.25nM) and 0x PFK enzyme controls (untreated) were included to normalize %Activity of identified inhibitors; 0x enzyme values corresponded to 100%Activity (full inhibition), while 1x PFK enzyme values were used to normalize 0%Activity (no inhibition).
Concentration-response curves were fitted to the signals arising from the resulting luminescence. […]
`CCC(=O)c1ccc2c(c1)N(CCCN(C)C)c1ccccc1S2` was tested, and the outcome was “inactive”.
For `C#CCN(C)CCCOc1ccc(Cl)cc1Cl`, the outcome was “inactive”.
`NC(Cc1ccc(Cl)cc1)C(=O)O` (stereo not given) was tested, and the outcome was “inactive”.
In the case of `Cc1nc2ccccn2c(=O)c1CCN1CCC(C(=O)c2ccc(F)cc2)CC1`, the outcome is reported as “inactive”.
`CCOC(=O)C1=C(C)NC(C)=C(C(=O)OC)C1c1cccc(Cl)c1Cl` (stereo not given) was tested, and the outcome was “inactive”.
In the case of `COC(=O)C1=C(C)NC(C)=C(C(=O)OCCN(C)Cc2ccccc2)C1c1cccc([N+](=O)[O-])c1` (stereo not given), the outcome is reported as “inactive”.
In the case of `COc1ccc([C@@H]2Sc3ccccc3N(CCN(C)C)C(=O)[C@@H]2OC(C)=O)cc1`, the “activity change, negative = inhibition” value is reported as 16.5%.
`CN1CCN(C2=Nc3ccccc3Oc3ccc(Cl)cc32)CC1` was tested, and the “activity change, negative = inhibition” value was 6.22%.
For `CC1=NS(=O)(=O)c2cc(Cl)ccc2N1`, the “activity change, negative = inhibition” value was 11.1%.
With `CCO/C([O-])=N/c1c[n+](N2CCOCC2)no1` the “activity change, negative = inhibition” value was 12.2%.
With `CCc1c(C)[nH]c2c1C(=O)C(CN1CCOCC1)CC2` (stereo not given) the outcome was “inactive”.
In the case of `CCCCNC(=O)NS(=O)(=O)c1ccc(C)cc1`, the outcome is reported as “inactive”.
With `CNC1(C)C2CCC(C2)C1(C)C` (stereo not given) the outcome was “inactive”.
For `COCC(=O)O[C@]1(CCN(C)CCCc2nc3ccccc3[nH]2)CCc2cc(F)ccc2[C@@H]1C(C)C`, the outcome was “inactive”.
`CCCNC(C)C(=O)Nc1ccccc1C` (stereo not given) was tested, and the outcome was “inactive”.
For `CC(=O)Oc1cc(C(C)C)c(OCCN(C)C)cc1C`, the outcome was “inactive”.
With `CCN(CC)CCNC(=O)c1ccc(NC(C)=O)cc1` the “activity change, negative = inhibition” value was 11%.
`C[C@]12CCC(=O)C=C1CC[C@@H]1[C@@H]2CC[C@@]2(C)[C@H]1CC[C@]2(O)C(=O)CO` was tested, and the outcome was “inactive”.
With `COC(=O)[C@@H](N)Cc1ccc(O)c(O)c1` the outcome was “inactive”.
In the case of `CN(C)C/C=C(/c1ccc(Br)cc1)c1cccnc1`, the outcome is reported as “inactive”.
With `CCOC(=O)c1cnc2c(cnn2CC)c1NN=C(C)C` the outcome was “inactive”.
For `COc1cc(Cc2cnc(N)nc2N)cc(OC)c1OC`, the outcome was “inactive”.
With `CNCCCN1c2ccccc2CCc2ccccc21` the outcome was “inactive”.
With `CCCCCCCC/C=C\CCCCCCCC(=O)NCc1ccc(O)c(OC)c1` the outcome was “inactive”.
`CN(C(=O)CCCOc1ccc2[nH]c(=O)ccc2c1)C1CCCCC1` was tested, and the outcome was “inactive”.
With `CO[C@@]1(NC(=O)CSCC#N)C(=O)N2C(C(=O)O)=C(CSc3nnnn3C)CS[C@@H]21` the outcome was “inactive”.
In the case of `NCCCNCCSP(=O)(O)O`, the outcome is reported as “inactive”.
With `COc1ccc(CN(CCN(C)C)c2ccccn2)cc1` the outcome was “inactive”.
With `CCNC(=O)N1CCN(CCCC(c2ccc(F)cc2)c2ccc(F)cc2)CC1` the outcome was “inactive”.
In the case of `O=C1NCN(c2ccccc2)C12CCN(CCCC(c1ccc(F)cc1)c1ccc(F)cc1)CC2`, the outcome is reported as “inactive”.
With `CCCCNc1ccc(C(=O)OCCN(C)C)cc1` the outcome was “inactive”.
With `N[C@@H](COP(=O)(O)O)C(=O)O` the “activity change, negative = inhibition” value was 10%.
With `COc1ccc2c(c1OC)C(=O)O[C@@H]2[C@H]1c2c(cc3c(c2OC)OCO3)CCN1C` the outcome was “inactive”.
`Brc1c(NC2=NCCN2)ccc2nccnc12` was tested, and the outcome was “inactive”.
`Cc1ccc(Cl)c(Nc2ccccc2C(=O)O)c1Cl` was tested, and the “activity change, negative = inhibition” value was 11.7%.
`NC(N)=NC(=O)Cc1c(Cl)cccc1Cl` was tested, and the outcome was “inactive”.
In the case of `CN1C(=O)CC[C@H]1c1cccnc1`, the outcome is reported as “inactive”.
`CCN1CCC[C@H]1CNC(=O)c1c(O)c(Cl)cc(Cl)c1OC` was tested, and the outcome was “inactive”.
In the case of `COc1cc2c(cc1OC)-c1cc(=Nc3c(C)cc(C)cc3C)n(C)c(=O)n1CC2`, the outcome is reported as “inactive”.
With `Cc1ccc(/C(=C\CN2CCCC2)c2ccccn2)cc1` the “activity change, negative = inhibition” value was 7.23%.
